Mtb FBA inh: inhibitors of M. tuberculosis fructose-bisphosphate aldolase. P9WQA3. purified M. tuberculosis FBA, fluorescence read-out. inhibition, % at 1 µM. 360,000 compounds, 2.3% hits; in the data active means inhibition above about 27%;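 further: 0% = vehicle and 100% = reference inhibitor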
FadD28 FP inh: blocks FadD28 binding to the bisubstrate probe; fluorescence polarization; inhibition, % at 12.5 µM; 360,000 compounds, 0.22% hits; AID 588549; in the data active means inhibition above about 8.5%, passing the limit was not always enough
Rv3671c protease: inhibitors of M. tuberculosis serine protease Rv3671c. P9WHR9. inhibition, % at 5.96 µM. 320,000 compounds, 0.048% hits. AID 2606; in the data active means inhibition above about 38%;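 further: extracellular domain of Rv3671c used as enzyme; 0% = enzyme with DMSO and 100% = no enzyme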
Target sequence (P9WHR9 whole entry, looked up, the tested form may be a part): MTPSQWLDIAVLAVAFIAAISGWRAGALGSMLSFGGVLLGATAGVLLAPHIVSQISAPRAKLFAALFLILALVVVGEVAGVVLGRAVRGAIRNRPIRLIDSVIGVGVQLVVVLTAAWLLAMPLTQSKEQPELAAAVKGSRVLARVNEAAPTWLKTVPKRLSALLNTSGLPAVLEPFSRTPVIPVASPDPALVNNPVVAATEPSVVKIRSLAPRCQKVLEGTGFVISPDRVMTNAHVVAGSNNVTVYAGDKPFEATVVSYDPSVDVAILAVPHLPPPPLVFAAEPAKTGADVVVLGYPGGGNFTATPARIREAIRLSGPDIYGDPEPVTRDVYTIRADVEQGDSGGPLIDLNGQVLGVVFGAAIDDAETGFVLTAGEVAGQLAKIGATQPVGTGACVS
GDH-TPI counter: GDH-TPI coupled enzyme inhibition counter-screen. GDH-TPI coupled enzyme counterscreen, NADH absorbance. inhibition, % at 4.8 µM. 360,000 compounds, 1.2% hits; in the data active means inhibition above about 30%;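 further: 0% = DMSO wells and 100% = wells lacking the enzyme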
Mtb BioA inh: blocks M. tuberculosis BioA enzyme activity; purified M. tuberculosis BioA enzyme, plate reader; inhibition, % at 9.99 µM; 360,000 compounds, 0.096% hits; in the data active means inhibition above about 40%
* marks the source's active call; other numbers are inactive results; u = inconclusive; x = not tested or not shown; + = active, no number. Shown are actives, neighbours in structure and some others; about 3% of the full set was active somewhere.

SMILES | Mtb FBA inh | FadD28 FP inh | Rv3671c protease | GDH-TPI counter | Mtb BioA inh
COC(=O)c1sc(-c2ccc(Cl)cc2)cc1NC(=O)c1ccccc1C(=O)O | 2 | -4 | 1 | 32* | x
Cc1cccc(-n2c(O)c(C=Nc3ccccc3O)c3ccccc3c2=O)n1 | -15 | 3 | 2 | 9 | 1
O=C(O)c1[nH]c2ccccc2c1C(c1c(F)cccc1Cl)c1c(C(=O)O)[nH]c2ccccc12 | -4 | 24* | 9 | 0 | 0
O=C1NCCc2c1[nH]c1ccc([N+](=O)[O-])cc21 | -1 | -2 | 6 | 8 | x
Cc1cc(OCC(=O)N[C@H](C(=O)O)c2ccccc2)c2c3c(c(=O)oc2c1)CCC3 | 114* | -2 | -4 | 4 | 1
Cc1ccc(Nc2ccc(C(=O)O)cc2N)cc1 | x | x | -15 | x | x
CCN(CC)CCNc1ncnc2c1[nH]c1ccc(OC)cc12 | x | x | 0 | x | x
O=S(=O)(c1ccc(N2CCC(c3ccc(Cl)cc3)=N2)cc1)N(CCO)CCO | + | u | 8 | 32* | -1
CCN1[C@H](C(=O)OC)[C@@H](CO)[C@@H]2Cn3c(ccc(C4=CCCCC4)c3=O)[C@@H]21 | x | x | x | x | 1
CN(C)c1nc(N)c([N+](=O)[O-])c(NCc2ccccc2)n1 | 0 | -3 | -5 | 42* | -2
ON=Cc1ccnc2ccccc12 | 3 | -3 | x | 3 | -1
CCOC(=O)CSc1nc2c(sc(=S)n2-c2ccc(CC)cc2)c(=O)[nH]1 | 3 | 1 | -2 | 33* | 1
O=C(Nc1ccccc1Cl)N1[C@H](CO)[C@H]2c3ccccc3NC[C@H]21 | x | x | x | x | -1
Cc1ccsc1/C=N/NC(=O)c1cc(-c2ccncc2)nc2ccccc12 | -4 | -7 | 1 | 43* | x
CCCNC(=O)Nc1ccc2c(c1)OC[C@@H](C)N(C(C)=O)C[C@H](C)[C@H](OC)CN(C)C2=O | x | x | x | x | -4
CS(=O)(=O)c1ccc(C(=O)OCc2nnc(-c3ccc(Cl)cc3)o2)cc1[N+](=O)[O-] | 87* | -2 | -10 | 3 | x
COc1ccc(CCNc2nc(=O)[nH]nc2C)cc1OC | 0 | 0 | 2 | 2 | -1
Nc1nc2nc(-c3ccc(Cl)cc3)cc(C(F)(F)F)n2n1 | + | 1 | -3 | 1 | x
O=C(/C=C/Nc1ccccc1C(=O)O)c1cccs1 | 4 | -3 | -1 | 5 | x
CS(=O)(=O)Nc1nc2n(n1)C(c1ccccc1)C=C(c1ccc(Br)cc1)N2 (stereo unspecified) | 34* | -3 | -9 | 5 | x
O=S(=O)(Nc1ccccc1N1CCOCC1)c1cccs1 | -2 | -2 | 0 | -5 | -2
Cc1noc(C)c1NC(=O)Nc1cccc2c1O[C@@H](CN(C)Cc1ccc(C(F)(F)F)cc1)[C@H](C)CN([C@@H](C)CO)C2=O | x | x | x | x | 4
CCOC(=O)c1sc(NC(=O)CSc2nc(C)cc(C)n2)c(C#N)c1C | 7 | -1 | 1 | 32* | x
O=C(O)c1cc(-c2cccnc2)nc2ccccc12 | 4 | 0 | 0 | -3 | 0
CCOc1ccccc1CNS(=O)(=O)c1ccc(-c2cnc(C3CC3)o2)cc1 | -1 | -6 | -7 | 8 | 3
SMILES | Mtb FBA inh | FadD28 FP inh | Rv3671c protease | GDH-TPI counter | Mtb BioA inh
COCCCNC(=O)c1c(N)n(Cc2ccco2)c2nc3ccccc3nc12 | 118* | -4 | -8 | 15 | 0
Oc1ccccc1C1=Nc2ncnn2C(c2ccccc2)C1 (stereo unspecified) | 3 | 0 | 8 | 35* | 1
CN(C)c1ccc(C(=O)Nc2nnc(-c3ccc(Cl)cc3)o2)cc1 | 5 | -3 | 16 | 35* | -1
CC(C)NC(=O)Nc1ccc2c(c1)CC(=O)N([C@H](C)CO)C[C@H](C)[C@H](CN(C)Cc1ccccc1)O2 | x | x | x | x | -1
Nc1nc(Nc2ccccc2)sc1C(=O)c1ccccc1 | -1 | 2 | 2 | 9 | -1
Cc1cc(C)c(C#N)c(N2CCOCC2)n1 | 25 | 0 | 3 | 8 | -1
COc1cc(/C=C/C(=O)OCC(=O)NC2CCCCCCC2)ccc1O | 6 | 0 | -3 | 33* | -1
CCOC(=O)c1cnn2c(C(F)(F)F)cc(-c3cn(C)nc3C)nc12 | 72* | -3 | 0 | 21 | 0
O=C(Nc1ccc(F)cc1)c1ccc2[nH]c(=O)c(=O)[nH]c2c1 | 2 | -8 | 6 | 9 | 4
CCOC(=O)COc1cc(OCC(=O)OCC)c2c3c(c(=O)oc2c1)CCCC3 | 160* | -3 | x | 6 | 0

Compound activity (PubChem BioAssay)
